Experimental data from PubChem BioAssay (NCATS).
Values without a mark were called inactive.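 How the source made its calls: active means compounds whose dose series gives a full or clear partial fitted curve of increased nuclear translocation; inconclusive means weak partial curve or effect only at the top dose; inactive means no dose-dependent translocation response.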

biological target: Glucocorticoid receptor (Homo sapiens) (UniProt P04150); assay: GR-GFP Redistribution (AID 450); settings: U2OS GR-GFP nuclear translocation, laser cytometry, 2 h
Sequence (P04150 whole entry, looked up): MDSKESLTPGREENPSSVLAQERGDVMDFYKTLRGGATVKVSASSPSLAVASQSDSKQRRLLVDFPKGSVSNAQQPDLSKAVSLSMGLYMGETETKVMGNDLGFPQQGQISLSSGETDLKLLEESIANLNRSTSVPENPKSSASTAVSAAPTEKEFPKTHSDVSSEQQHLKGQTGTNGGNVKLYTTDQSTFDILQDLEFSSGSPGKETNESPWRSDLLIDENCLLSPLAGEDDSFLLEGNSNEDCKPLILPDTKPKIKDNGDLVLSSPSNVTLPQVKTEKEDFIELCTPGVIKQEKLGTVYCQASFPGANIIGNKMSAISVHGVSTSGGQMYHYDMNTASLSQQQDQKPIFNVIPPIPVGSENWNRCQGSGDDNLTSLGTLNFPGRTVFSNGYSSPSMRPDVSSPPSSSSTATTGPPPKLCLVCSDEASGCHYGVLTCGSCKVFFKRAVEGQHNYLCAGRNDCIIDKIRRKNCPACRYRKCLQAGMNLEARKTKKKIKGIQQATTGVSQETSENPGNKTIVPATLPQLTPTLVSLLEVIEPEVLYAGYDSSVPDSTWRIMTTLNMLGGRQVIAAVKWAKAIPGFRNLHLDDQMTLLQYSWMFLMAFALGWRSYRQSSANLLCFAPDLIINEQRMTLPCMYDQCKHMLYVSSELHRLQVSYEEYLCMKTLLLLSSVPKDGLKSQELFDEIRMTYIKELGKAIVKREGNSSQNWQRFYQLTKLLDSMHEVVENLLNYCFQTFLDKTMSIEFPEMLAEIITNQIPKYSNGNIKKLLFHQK
Potency means the concentration at half of the fitted maximal effect.

Question: How did the Potency turn out when O=S(=O)(O)CCCc1cccc2ccccc12 was run?
Answer: > 46 µM

Question: Which Potency does the source give for CC(C)(Oc1ccc(-c2cccc3ccccc23)cc1)C(=O)O here?
Answer: > 46 µM

Question: With O=[N+]([O-])c1cc(Cc2cc([N+](=O)[O-])c3cccnc3c2O)c(O)c2ncccc12 as the compound, how does the Potency read?
Answer: > 46 µM

Question: For O[C@@H](COc1cccc2ccccc12)CN1CCOCC1, which Potency is on record?
Answer: > 46 µM

Question: For FC(F)(F)c1nc(SCc2ccc(Cl)cc2)n[nH]1, which Potency is on record?
Answer: > 46 µM

Question: How did the Potency turn out when O=C1c2ccccc2-c2ccc(NC(=O)[C@H]3CCCC[C@@H]3C(=O)O)cc21 was run?
Answer: > 46 µM

Question: Which Potency does the source give for CCOC(=O)C1=C(C)NC(=O)N[C@@H]1c1coc2cc(C)cc(C)c2c1=O here?
Answer: > 46 µM

Question: For OCCCSCCO, which Potency is on record?
Answer: > 46 µM

Question: How did the Potency turn out when CC1=N[C@@](C)(COC(=O)[C@]2(C)N[C@](C)(CO)CO2)COC1=O was run?
Answer: > 46 µM

Question: For NCC[C@H](N)C(=O)O, which Potency is on record?
Answer: > 46 µM

Question: For O=S(=O)(c1ccccc1)N1CN2CN(C1)CN(S(=O)(=O)c1ccccc1)C2, which Potency is on record?
Answer: > 46 µM

Question: With NC(=O)Nc1n[nH]c(-c2ccccc2)n1 as the compound, how does the Potency read?
Answer: > 46 µM

Question: With C[C@@]1(C(=O)O)CCC[C@@H]1C(=O)O as the compound, how does the Potency read?
Answer: > 46 µM

Question: CCOC(=O)C(C)(C)[C@H](O)C(C)C was tested. Which Potency did it give?
Answer: > 46 µM

Question: How did the Potency turn out when N=C(N)[C@H](N=Nc1ccccc1)C(N)=O was run?
Answer: > 46 µM

Question: Which Potency does the source give for O=C(Cn1ccc(=O)[nH]c1=O)Nc1ccc(C(=O)O)c(O)c1 here?
Answer: > 46 µM

Question: With N[C@@H](Cc1c[nH]c2ccc([N+](=O)[O-])cc12)C(=O)O as the compound, how does the Potency read?
Answer: > 46 µM

Question: With Nc1nc(-c2cccc([N+](=O)[O-])c2)cc(-c2cc(-c3cccc([N+](=O)[O-])c3)nc(N)n2)n1 as the compound, how does the Potency read?
Answer: > 46 µM

Question: For O=C(O)CC[C@@]1(c2ccccc2)NC(=O)NC1=O, which Potency is on record?
Answer: > 46 µM

Question: For NS(=O)(=O)c1ccc(N=Nc2ccc(O)c(C(=O)O)c2)cc1, which Potency is on record?
Answer: > 46 µM

Question: Which Potency does the source give for N=C(N)SCCSC(=N)N here?
Answer: > 46 µM

Question: Which Potency does the source give for Cc1c(C(=O)O)nc(/C=C\C(=O)O)[nH]c1=O here?
Answer: > 46 µM

Question: Which Potency does the source give for O=C(Nc1ccc2ncccc2c1)Nc1ccc2ncccc2c1 here?
Answer: > 46 µM

Question: With Cc1ccc(S(=O)(=O)Oc2cc(S(=O)(=O)O)cc3cc(S(=O)(=O)O)cc(N)c23)cc1 as the compound, how does the Potency read?
Answer: > 46 µM

Question: COc1ccc(NC(=S)Nc2ccccc2)cc1 was tested. Which Potency did it give?
Answer: > 46 µM

Question: Which Potency does the source give for Cn1cnc([N+](=O)[O-])c1Sc1nc(N)nc2c1ncn2Cc1ccccc1 here?
Answer: > 46 µM

Question: N=C(N)SCc1cc(Cl)cc(Cl)c1O was tested. Which Potency did it give?
Answer: > 46 µM

Question: For C[C@@](N)(/C=C\c1ccccc1)C(=O)O, which Potency is on record?
Answer: > 46 µM

Question: O=C(O)C1(Nc2ccc(Cl)cc2)CCCC1 was tested. Which Potency did it give?
Answer: > 46 µM

Question: NS(=O)(=O)c1ccc(N=C2C(=O)Nc3ccccc32)cc1 was tested. Which Potency did it give?
Answer: > 46 µM

Question: How did the Potency turn out when COCCn1c(=O)c(-c2cc(F)cc(F)c2)nc2cnc(Oc3ccccc3)nc21 was run?
Answer: > 9.22 µM

Question: With O=C(O)C(Sc1ccc(Cl)cc1)Sc1ccc(Cl)cc1 as the compound, how does the Potency read?
Answer: > 46 µM

Question: N=c1nc(N)nc(N)n1-c1ccc(S(N)(=O)=O)cc1 was tested. Which Potency did it give?
Answer: > 46 µM

Question: CN(C)Cc1ccc(O)c(CN(C)C)n1 was tested. Which Potency did it give?
Answer: > 46 µM

Question: For COC(=O)[C@]1(C)CCC(c2ccc(C)cc2)=C(CC(=O)O)C1, which Potency is on record?
Answer: > 46 µM

Question: Cc1cc(CN2CCCCC2)c(O)c(CN2CCCCC2)c1 was tested. Which Potency did it give?
Answer: > 46 µM

Question: CCO[P@]1(=O)OC[C@@H]2O[C@H](n3cnc4c(N)ncnc43)[C@H](O)[C@@H]2O1 was tested. Which Potency did it give?
Answer: > 46 µM

Question: Which Potency does the source give for O=C(NCCO)c1ccc(Cl)cc1 here?
Answer: > 46 µM

Question: Which Potency does the source give for C/C(=N/S(=O)(=O)c1ccc(Cl)c(Cl)c1)OCC(C)(C)C here?
Answer: > 46 µM
